# Where “and” joins values, the source holds several entries; their conditions need not be identical. Identical values can stand only once. Inconclusive results are not listed. Unmarked numbers belong to inactive results. Calls of active or inactive are those of the source. The call rests on the fitted dose curve; in most records, active means well fitted activation curve with a large enough effect in the repeat runs; inconclusive means weak or mixed curves; inactive means no such curve, though single readings can be large or run the other way. Positions of bridges follow the written chain, without caps; N, C: chain ends. Residues, ends and D or L forms follow the SMILES beside them.
# Target: Aryl hydrocarbon receptor (Homo sapiens) (UniProt P35869)
# Assay: qHTS assay to identify small molecule that activate the aryl hydrocarbon receptor (AhR) signaling pathway (AID 743085); further: nearly all actives have a fitted effect of over 15% in size;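 on activation: HG2L7.5c1 human HepG2 liver cells with stably integrated DRE-driven firefly reporter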
# Conditions: HepG2 AhR-luc (HG2L7.5c1), luciferase, 24 h; series mostly up to 70.3 µM; activation: at the top concentration
# Description: U.S. Tox21 Program National Center for Advancing Translational Sciences [NCATS] NIH Chemical Genomics Center [NCGC] U.S. Environmental Protection Agency [EPA] National Institutes of Environmental Health Sciences [NIEHS] National Toxicology Program [NTP] U.S. Food and Drug Administration [FDA] Tox21 Assay overview: The Aryl hydrocarbon Receptor (AhR), a member of the family of basic helix-loop-helix transcription factors, is crucial to adaptive responses to environmental changes. AhR mediates cellular responses to environmental pollutants such as aromatic hydrocarbons through induction of phase I and II enzymes but also interacts with other nuclear receptor signaling pathways. A cell based HepG2-AhR-luc assay (HG2L7.5c1 cell line, developed by Dr. Michael S. Denison, University of California at Davis, was used to assess the activation of AhR. HepG2 (human hepatocellular carcinoma) cells were stably transfected with an Ah receptor-responsive firefly luciferase reporter gene plasmid containing 20 dioxin responsive elements and luciferase reporter gene. Increased luciferase activity can be used to identify the compounds that induce AhR activation.
# Tox21 Assay Protocol Summary: 4000 cells in 5 uL/well were dispensed into white wall/solid bottom 1536-well plates using a Multidrop Combi (Thermo Fisher Scientific Inc., Waltham, MA) dispenser. After the assay plates were incubated at 37C for 5 h, 23 nL of compound or DMSO vehicle was transferred to the assay plates by a pintool station (Kalypsys, San Diego, CA). The plates were incubated at 37C for 24 hr. After 1 ul/well of CellTiter-Fluor reagent (Promega, Madison, WI) was added into the assay plates using a Flying Reagent Dispenser (FRD) (Aurora Discovery, CA), the assay plates were incubated at 37C for 30 min. The fluorescence intensity in the plates was measured using a ViewLux plate reader (PerkinElmer, Shelton, CT), followed by the addition of 4 uL of ONE-Glo Luciferase Assay reagent (Promega) using an FRD (Aurora Discovery). After the assay plates were incubated at room temperature for 30 min, luminescence intensity was measured using a ViewLux plate reader (Perkin Elmer).
# On the % scale 0 is the no-effect control and ±100 the full control effect; potency means the concentration at half of the fitted maximal effect.
# Sequence of Aryl hydrocarbon receptor (Homo sapiens) (P35869 whole entry, looked up): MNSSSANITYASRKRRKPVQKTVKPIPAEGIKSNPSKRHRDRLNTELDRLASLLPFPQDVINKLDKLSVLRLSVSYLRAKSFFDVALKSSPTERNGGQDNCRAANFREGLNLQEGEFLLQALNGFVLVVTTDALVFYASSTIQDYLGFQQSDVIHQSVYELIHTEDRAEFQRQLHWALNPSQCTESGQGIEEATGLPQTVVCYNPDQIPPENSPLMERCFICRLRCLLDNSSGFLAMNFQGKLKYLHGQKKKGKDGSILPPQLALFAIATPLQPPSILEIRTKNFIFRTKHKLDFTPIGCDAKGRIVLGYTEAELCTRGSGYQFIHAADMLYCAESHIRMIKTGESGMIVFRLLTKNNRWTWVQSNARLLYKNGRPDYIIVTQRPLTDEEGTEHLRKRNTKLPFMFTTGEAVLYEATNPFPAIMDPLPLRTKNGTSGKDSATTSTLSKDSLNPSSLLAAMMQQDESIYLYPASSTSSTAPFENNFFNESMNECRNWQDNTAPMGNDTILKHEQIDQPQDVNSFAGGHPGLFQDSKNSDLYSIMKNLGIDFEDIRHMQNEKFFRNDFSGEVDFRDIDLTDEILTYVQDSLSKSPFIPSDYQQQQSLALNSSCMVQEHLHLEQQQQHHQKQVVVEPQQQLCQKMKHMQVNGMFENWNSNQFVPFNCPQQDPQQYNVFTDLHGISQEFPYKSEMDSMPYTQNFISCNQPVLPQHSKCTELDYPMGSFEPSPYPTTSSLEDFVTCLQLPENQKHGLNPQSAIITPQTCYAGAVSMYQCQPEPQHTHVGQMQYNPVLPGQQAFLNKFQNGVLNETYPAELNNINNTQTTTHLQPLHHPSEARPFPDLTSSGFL
SMILES,activation,Potency
O=C(O[C@H]1CN2CCC1CC2)N1CCc2ccccc2[C@@H]1c1ccccc1,-3.04%,–
NCCCC[C@H](NC(=O)[C@@H]1CCCN1C(=O)[C@@H]1CSSC[C@H](NC(=O)CNC(=O)CNC(=O)CN)C(=O)N[C@@H](Cc2ccc(O)cc2)C(=O)N[C@@H](Cc2ccccc2)C(=O)N[C@@H](CCC(N)=O)C(=O)N[C@@H](CC(N)=O)C(=O)N1)C(=O)NCC(N)=O (H-GGGCYFQNCPKG-NH2; disulfide 4-9),-1.95%,–
CC(=O)N[C@@H]([C@@H](O)[C@H](O)[C@H](O)CO)[C@@H](O)CC(=O)C(=O)O,-1.3%,–
CC(=O)OC[C@H]1O[C@@H](O[C@H]2[C@H](O)[C@@H](OC(=O)c3ccccc3C(=O)O)[C@H](O)O[C@@H]2COC(C)=O)[C@H](O)[C@@H](OC(=O)c2ccccc2C(=O)O)[C@@H]1O,-1.91%,–
CCCCCCCCCCCCCCCCCCCCCC(=O)Nc1ccn([C@@H]2O[C@H](CO)[C@@H](O)[C@@H]2O)c(=O)n1,-0.0798%,–
CN1c2cc(O)c(N=NC(N)=O)cc2CC1S(=O)(=O)O (stereo not given),-1.12%,–
CC(C)C(=O)OCC(=O)[C@@]12O[C@H](C3CCCCC3)O[C@@H]1C[C@H]1[C@@H]3CCC4=CC(=O)C=C[C@]4(C)[C@H]3[C@@H](O)C[C@@]12C,0.275%,–
O=C(O)c1nc(=O)[nH]c(=O)[nH]1,1.53%,–
CCCCCCCCCCCCCCCCCC(=O)OC[C@@H](O)[C@H]1OC[C@H](O)[C@H]1O,-0.284%,–
O=C1NC(=O)[C@H]2[C@@H]1[C@@H]1C=C[C@H]2C1,-1%,–
Clc1cc(Cl)c(OCC#CI)cc1Cl,-7.42%,–
CCCCCCCCCCCCCCCCSCC(COC)COP(=O)([O-])OCC[N+](C)(C)C (stereo not given),-4.21%,–
COCC1=C(C(=O)OC(C)OC(=O)OC(C)C)N2C(=O)[C@@H](NC(=O)/C(=N\OC)c3csc(N)n3)[C@H]2SC1 (stereo not given in full),–,inactive
O=C1O[C@H]2[C@H](O)[C@@H]1OC(O)[C@H]2O (stereo not given in full),-2.57%,–
CC(=O)[C@@]1(O)CC[C@H]2[C@@H]3C=C(Cl)C4=CC(=O)[C@@H]5C[C@@H]5[C@]4(C)[C@H]3CC[C@@]21C,-0.0061%,–
CCC(=O)NCCC1CCc2ccc3c(c21)CCO3 (stereo not given),4.49%,–
O=C(Nc1ccc(O)cc1)c1ccccc1O,–,23.7 µM (active)
CCC(c1ccccc1)c1noc(CCN(CC)CC)n1 (stereo not given),-2.58%,–
CCN(CC)CCC(=O)N1c2ccccc2Sc2ccc(Cl)cc21,-5.23%,–
COc1cc([C@@H]2c3cc4c(cc3C(O[C@@H]3O[C@@H]5COC(c6cccs6)O[C@H]5[C@H](O)[C@H]3O)C3COC(=O)[C@@H]32)OCO4)cc(OC)c1O (stereo not given in full),0.159%,–

SMILES,activation,Potency
COC(=O)[C@H]1[C@H]2C[C@@H]3c4[nH]c5ccccc5c4CCN3C[C@H]2C[C@@H](OC(=O)c2cc(OC)c(OC)c(OC)c2)[C@@H]1OC,–,13.3 µM (active) and 6.68 µM (active)
CO[C@H]1C[C@H](O[C@H]2[C@H](C)[C@@H](O[C@@H]3O[C@H](C)C[C@H](N(C)C)[C@H]3OC(C)=O)[C@@H](C)C[C@]3(CO3)C(=O)[C@H](C)[C@@H](OC(C)=O)[C@@H](C)[C@@H](C)OC(=O)[C@@H]2C)O[C@@H](C)[C@@H]1OC(C)=O,-1.79% [at 32.5 µM],–
CC1CS(=O)(=O)CCN1/N=C/c1ccc([N+](=O)[O-])o1 (stereo not given),-0.902% [at 32.5 µM],–
CN1CCC(CN2c3ccccc3Sc3ccccc32)C1 (stereo not given),0.14%,–
O=C(O)[C@H](CC(=O)N1C[C@H]2CCCC[C@H]2C1)Cc1ccccc1,0.193%,–
CCN(CC)c1ccc(C(=C2C=CC(=[N+](CC)CC)C=C2)c2ccccc2)cc1,-14.3%,–
C=C1C(=C/C=C2\CCC[C@]3(C)[C@@H]([C@H](C)CCCC(C)(C)O)CC[C@@H]23)C[C@@H](O)C[C@@H]1O,–,10.6 µM (active)
CCCc1nc(C(C)(C)O)c(C(=O)OCc2oc(=O)oc2C)n1Cc1ccc(-c2ccccc2-c2nn[nH]n2)cc1,-0.0729%,–
CCCCCCCCCCCC(=O)OC[C@@H](O)C1OC[C@H](O)[C@H]1O (stereo not given in full),-1.84%,–
CN(C)CCC=C1c2ccccc2C(C)(C)c2ccccc21,0.0992%,–
C=C1c2c(Cl)ccc(O)c2C(O)=C2C(=O)[C@]3(O)C(O)=C(C(N)=O)C(=O)[C@@H](N(C)C)[C@@H]3[C@@H](O)[C@H]12,-0.459% [at 32.5 µM],–
O=C(/C=C/c1cccc(F)c1)NC1CC1,8.02%,–
COc1cc2c(cc1OC)[C@@H](c1ccccc1)CN(C)CC2,-1.84%,–
COc1ccc(CCNCC(O)COc2cccc(C)c2)cc1OC (stereo not given),0.845%,–
CCNC(=O)[C@@H]1CCCN1C(=O)[C@H](CCCN=C(N)N)NC(=O)[C@H](CC(C)C)NC(=O)[C@@H](CC(C)C)NC(=O)[C@H](Cc1ccc(O)cc1)NC(=O)[C@H](CO)NC(=O)[C@H](Cc1c[nH]c2ccccc12)NC(=O)[C@H](Cc1cnc[nH]1)NC(=O)[C@@H]1CCC(=O)N1,0.897%,–
O=S(O)CNc1ccc(S(=O)(=O)c2ccc(NCS(=O)O)cc2)cc1,-1.11%,–
CCC(Oc1ccccc1)C(=O)N[C@@H]1C(=O)N2[C@@H]1SC(C)(C)[C@@H]2C(=O)O (stereo not given in full),-1%,–
CC1(O)CCC(C(C)(C)O)CC1 (stereo not given),0.297%,–
CCCCC(=O)O[C@H]1CC[C@H]2[C@@H]3CCc4cc(O)ccc4[C@H]3CC[C@]12C,0.583%,–
O=C(O)c1c(Cl)c(Cl)c(Cl)c(Cl)c1-c1c2cc(I)c(=O)c(I)c-2oc2c(I)c(O)c(I)cc12,–,6.68 µM (active)
